# Results from PubChem BioAssay.
# Values joined by “and” are separate entries in the source; they are usually repeats but may differ in a detail not shown here. Equal entries are not always repeated. Active and inactive are the calls of the source.
# What was measured:
# [1] = A549 cell viability effects, profiling panel, calcein-AM fluorescence, 48 h, basal (AID 1162); details: higher = more signal
# [2] = adipocyte viability effects, profiling panel, cell-based, 3T3-L1 adipocytes, calcein-AM fluorescence, 48 h, basal (AID 1163); details: 3T3-L1 adipocytes viability, higher = more signal
# [3] = HepG2 cell viability effects, profiling panel, calcein-AM fluorescence, 48 h, basal (AID 1164); details: higher = more signal
# [4] = MM1S cell viability effects, profiling panel, calcein-AM fluorescence, 48 h, basal (AID 1165); details: higher = more signal;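 also: viability of MM1S multiple myeloma cells under basal unstimulated conditions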
# [5] = basal RPMI8226 viability, no added stimulus, profiling panel, cell-based, calcein-AM fluorescence, 48 h, PK04 Diversity Set (AID 1166); details: RPMI8226 myeloma viability, higher = more signal;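 also: cells grown under basal conditions without added stimulus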
# [6] = basal HepG2 mitochondrial membrane potential changes, profiling panel, cell-based, JC-1 fluorescence, 24 h, 100 nL compound (AID 1167); details: higher = more signal
# [7] = basal 3T3-L1 adipocyte mitochondrial potential changes, profiling panel, cell-based, JC-1 fluorescence, 3T3-L1 adipocytes, 24 h, 100 nL compound (AID 1168); details: JC-1 mitochondrial fluorescence, higher = more signal, called active from +8 up or from −8 down
# [8] = basal RPMI8226 mitochondrial membrane potential changes, profiling panel, cell-based, JC-1 fluorescence, 24 h, 100 nL compound (AID 1169); details: RPMI8226 myeloma, JC-1 mitochondrial potential fluorescence, higher = more signal
# [9] = basal MM1S mitochondrial membrane potential changes, profiling panel, cell-based, JC-1 fluorescence, 24 h, 100 nL compound (AID 1170); details: higher = more signal
# [10] = A549 lung cancer cell viability effects, profiling panel, resazurin fluorescence, 24 h, PK04 Diversity Set (AID 1171); details: higher = more signal, called active from +8 up or from −8 down
# Also: test concentration not given here.
SMILES,z-score [1],z-score [2],z-score [3],z-score [4],z-score [5],z-score [6],z-score [7],z-score [8],z-score [9],z-score [10]
COC(=O)c1c2oc(c1C(=O)OC)C(=O)N[C@@H](Cc1ccccc1)Cn1cc(nn1)C1(CCCCC1)NC(=O)N[C@H](CO)CC2,2.13 and 1.06,-0.29 and 0.184,0.893 and 0.0236,0.434 and -0.392,1.51 and -1.13,1.09 and 4.63,0.354 (inactive) and -0.852 (inactive),-0.0874 and -0.0745,0.559 and -0.594,0.976 (inactive) and 1.37 (inactive)
CC(C)=NOCc1ccc(-c2cn([C@@H]3COC[C@H]3O)nn2)cc1,0.0524,0.371,0.239,-0.812,0.176,-0.32,-0.0926 (inactive),0.169,1.43,-0.207 (inactive)
C=CCN(CCCCC)C(=O)C(c1cccs1)N(C(=O)/C=C\C(=O)O)c1c(Cl)cccc1CO (stereo not given),0.307 and -0.656,0.131 and -0.101,-1.11 and -0.202,1.34 and 2.08,0.114 and -0.235,-0.0476 and -0.222,-0.706 (inactive) and 0.13 (inactive),0.1 and 0.992,0.0829 and -0.125,-0.559 (inactive) and 0.0449 (inactive)
C=CCN1C(=O)[C@]2(O[C@H](CCn3cc(CCO)nn3)[C@@H]([Si](C)(C)c3ccc(OC)cc3)[C@@H]2C)c2cc(N3C(=O)c4cccc5cccc3c45)ccc21,-3.83 and -4.13,-1.83 and -2.41,-4.65 and -4.73,-2.66 and -2.87,-4.33 and -4.37,-1.51 and 1.37,5.29 (inactive) and 4.16 (inactive),-0.877 and -0.786,-2.27 and -1.98,-6.11 (inactive)
C=CCN(CCCCC)C(=O)C1N(C(C)(C)CO)C(=O)C2C(C(=O)O)C3C=CC21O3 (stereo not given),-0.777 and -0.44,-0.472 and -0.0106,0.174 and -0.209,0.369 and -0.0102,-0.187 and -0.148,-0.66 and -1.15,0.044 (inactive) and -0.845 (inactive),0.776 and 0.876,0.861 and 0.681,0.0106 (inactive) and -0.0941 (inactive)
C=CCN(Cc1ccccc1)C(=O)C1N(CCOCCO)C(=O)C2C(C(=O)O)C3C=CC21O3 (stereo not given),0.457 and -0.65,1 and 0.0853,-0.475 and -1.46,0.443 and 1.02,0.953 and -1.25,0.341 and -0.0276,0.978 (inactive) and -0.925 (inactive),0.747 and 0.0424,1.26 and -0.0145,-0.474 (inactive) and 0.0887 (inactive)
C[C@@H]1CC[C@H]2C(=O)NC[C@@H](O)CN2[C@H]1c1ccc(Br)cc1,-0.179 and 0.44,-0.856 and 0.491,-0.141 and 0.284,0.211 and -0.52,-0.239 and -0.0289,-0.606 and 0.493,-0.455 (inactive) and 0.104 (inactive),-0.606 and 0.0684,0.0814 and -0.633,0.153 (inactive) and -0.285 (inactive)
O=C1[C@H]2[C@H]3[C@H](O)[C@H](O)CC(=NOCc4ccccc4)[C@H]3CC[C@H]2C(=O)N1Cc1ccccc1,-0.85,1.18,-0.977,-0.695,-1.69,1.09,-0.0708 (inactive),0.00736,-1.48,0.51 (inactive)
C=CCN(C(=O)C(c1cccs1)N(C(=O)/C=C\C(=O)O)C(C)(C)CO)c1ccc(OC)cc1 (stereo not given),3.04 and 1.76,1.09 and 0.718,0.717 and 1.1,1.61 and 1.55,-0.223 and 1.05,1.16 and 0.287,2.24 (inactive) and 0.954 (inactive),-0.567 and 0.754,0.212 and 0.326,0.579 (inactive) and -0.0357 (inactive)
C=CC[C@H](O)c1ccc(OCCO)cc1,-0.168 and -0.248,-0.219 and -0.258,-0.267 and 0.456,0.842 and -1.08,-0.252 and -0.209,-0.301 and -0.603,-0.315 (inactive) and 0.251 (inactive),-0.0607 and 0.117,0.319 and -0.662,-0.233 (inactive) and -0.884 (inactive)
COC(=O)C1=C(C)N(Cc2ccccc2)[C@]23O[C@](C(=O)OC)(C(=O)N2[C@@H]1c1ccccc1)[C@@H](c1ccccc1)[C@@H]3C(=O)c1ccccc1,0.668 and 0.418,1.64 and 0.204,0.344 and 0.832,0.54 and 0.391,-0.0139 and 0.294,2.68 and 2.31,1.13 (inactive) and 0.417 (inactive),0.535 and -0.253,-0.00272 and 0.667,0.266 (inactive) and 1.05 (inactive)
CC(C)[Si]1(C(C)C)OCc2cc(CCCc3cc4c(c(CCc5ccccc5)n3)[Si](C(C)C)(C(C)C)OC4)nc(CCc3ccccc3)c21,0.148 and -0.222,0.673 and -0.626,-0.661 and -0.566,-1.66 and 0.326,-1.09 and -0.322,-0.508 and -1.19,1.72 (inactive) and -1 (inactive),-0.152 and 1.02,-0.38 and -0.852,0.576 (inactive) and -0.19 (inactive)
Cc1ccc(S(=O)(=O)N[C@@H]2COC(=O)CC=C[C@@H](C)[C@@H]3C=C[C@H](O)[C@@H](COC(=O)CC=C[C@H]2C)O3)cc1,0.616 and -0.418,-0.347 and -0.476,0.664 and -1.95,0.0847 and -1.25,0.0913 and -0.776,-0.0139 and 0.344,-0.0698 (inactive) and 0.134 (inactive),-0.858 and 1.11,1.32 and -1.69,0.0086 (inactive) and 0.658 (inactive)
